# Source: PubChem BioAssay (NCI)
# About 79,000 compounds went through this panel and 15% of them were active in at least one assay; those are over-represented in the sample as a whole. A number with no mark means an inactive call. Active and inactive are the calls of the source. Cut-off read from the data, not from the text of the source: active = growth inhibition above about 70%; inactive = the rest.
# Assays:
# [1] = NCI Yeast Anticancer Drug Screen. Data for the rad52 strain (AID 147);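 note: 0% = growth of vehicle-treated control cultures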; conditions: S. cerevisiae rad52 mutant growth inhibition, hits give high values
# Method in brief: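 Screen used a yeast mutant impaired in DNA repair. After compound exposure, growth was measured. Values reflect inhibition compared with vehicle-treated cells.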
# [2] = NCI Yeast Anticancer Drug Screen. Data for the wt1 strain (AID 149);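 note: 0% = growth of vehicle-treated wt1 cultures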; conditions: S. cerevisiae wt1 strain (SPY 50644) growth inhibition, hits give high values
# Method in brief: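 Yeast wt1 strain exposed to compounds; growth inhibition measured relative to vehicle-treated controls.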
# [3] = NCI Yeast Anticancer Drug Screen. Data for the mgt1 strain (AID 153); conditions: S. cerevisiae mgt1 mutant growth inhibition, hits give high values
# Method in brief: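 Genetically defined yeast (mgt1) treated with compound; inhibition of growth expressed against vehicle-treated controls.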
# [4] = NCI Yeast Anticancer Drug Screen. Data for the rad50 strain (AID 155);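 note: 0% = growth of vehicle-only cultures of the same strain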; conditions: S. cerevisiae rad50 strain growth inhibition, hits give high values
# Method in brief: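 Yeast carrying a defined DNA repair defect were exposed to test compounds, and growth was compared with vehicle-treated controls to give percent inhibition.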
# [5] = NCI Yeast Anticancer Drug Screen. Data for the mec2-1 strain (AID 157); conditions: S. cerevisiae mec2-1 strain, hits give high values
# Method in brief: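 Readout is yeast growth inhibition, normalised to vehicle-treated controls, in the mec2-1 strain exposed to compound.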
# [6] = NCI Yeast Anticancer Drug Screen. Data for the rad14 strain (AID 159);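 note: 0% = growth of vehicle-treated control cultures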; conditions: S. cerevisiae rad14 strain growth inhibition, hits give high values
# Method in brief: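 Yeast cells carrying a defined DNA-repair defect were exposed to compounds, and growth inhibition was calculated relative to vehicle-treated control cultures.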
# [7] = NCI Yeast Anticancer Drug Screen. Data for the sgs1 mgt1 strain (AID 161);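 note: 0% = growth of cultures given vehicle only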; conditions: S. cerevisiae sgs1 mgt1 strain, hits give high values
# Method in brief: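 This yeast growth screen uses a strain with defined DNA-repair lesions; compound-treated growth is compared with vehicle-treated growth.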
# [8] = NCI Yeast Anticancer Drug Screen. Data for the CLN2oe strain (AID 163);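 note: 0% = growth of vehicle-only control cultures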; conditions: S. cerevisiae CLN2oe strain, hits give high values
# Method in brief: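 Values reflect how much compound exposure reduced yeast growth, referenced to vehicle-exposed cells. Assay organism is a strain with a defined genetic change affecting cell-cycle control.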
# [9] = NCI Yeast Anticancer Drug Screen. Data for the cln2 rad14 strain (AID 165);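 note: 0% = growth equal to vehicle treated cultures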; conditions: S. cerevisiae cln2 rad14 strain, hits give high values
# Method in brief: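 Relative to vehicle controls, growth inhibition of compound-treated cln2 rad14 yeast was recorded.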
# [10] = NCI Yeast Anticancer Drug Screen. Data for the bub3 strain (AID 167); conditions: S. cerevisiae bub3 mutant strain, hits give high values
# Method in brief: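 Compounds were applied to a genetically altered yeast strain carrying a cell-cycle control defect. Growth inhibition was scored against vehicle-treated controls.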
# [11] = NCI Yeast Anticancer Drug Screen. Data for the wt2 strain (AID 169);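 note: 0% = growth of vehicle-treated yeast cultures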; conditions: S. cerevisiae wt2 strain growth inhibition, hits give high values
# Method in brief: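 Values express reduction in yeast growth under compound treatment, referenced to vehicle-treated cells.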
# [12] = NCI Yeast Anticancer Drug Screen. Data for the mlh1 strain (AID 171);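 note: 0% = growth of vehicle-treated control cultures of the same strain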; conditions: S. cerevisiae mlh1 strain growth inhibition, hits give high values
# Method in brief: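 Steps: expose the defined-mutant yeast strain to compound; expose a parallel culture to vehicle; measure growth; express compound effect as inhibition relative to the vehicle culture.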
# [13] = NCI Yeast Anticancer Drug Screen. Data for the sgs1 strain (AID 173);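 note: 0% = growth of vehicle-only control cultures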; conditions: S. cerevisiae sgs1 mutant, hits give high values
# Method in brief: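 Treat defined-mutant yeast with compound; measure growth; calculate inhibition relative to vehicle-treated cells.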
# [14] = NCI Yeast Anticancer Drug Screen. Data for the mlh1 rad18 strain (AID 175); conditions: S. cerevisiae mlh1 rad18 strain growth inhibition, hits give high values
# Method in brief: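 Test agents were incubated with a yeast strain of defined genotype (DNA damage repair defect). Inhibition of growth was derived by comparison with vehicle-exposed cultures.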
# [15] = NCI Yeast Anticancer Drug Screen. Data for the rad18 strain (AID 177); conditions: S. cerevisiae rad18 mutant growth inhibition, hits give high values
# Method in brief: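 A genetically defined yeast mutant impaired in DNA damage repair was treated with test compounds, then its growth was measured against cultures receiving vehicle alone.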
# [16] = at 5.0 µM (retest, dose inferred, filed as 0.5)
# [17] = at 50.0 µM (retest, dose inferred, filed as 5.0)
compound,measurement,setting,value
COC(=O)/C(C#N)=C\NC(=S)C(N)=S,growth inhibition,[1]; at 1.2 µM,-6%
same,growth inhibition,[1]; at 3.7 µM,24%
same,growth inhibition,[1]; at 11.0 µM,86% (active)
same,growth inhibition,[1]; at 33.0 µM,99% (active)
same,growth inhibition,[1]; at 100.0 µM,98% (active)
same,growth inhibition,[2]; at 1.2 µM,8%
same,growth inhibition,[2]; at 3.7 µM,26%
same,growth inhibition,[2]; at 11.0 µM,54%
same,growth inhibition,[2]; at 33.0 µM,99% (active)
same,growth inhibition,[2]; at 100.0 µM,98% (active)
same,growth inhibition,[3]; at 1.2 µM,9%
same,growth inhibition,[3]; at 3.7 µM,21%
same,growth inhibition,[3]; at 11.0 µM,79% (active)
same,growth inhibition,[3]; at 33.0 µM,99% (active)
same,growth inhibition,[3]; at 100.0 µM,98% (active)
same,growth inhibition,[4]; at 1.2 µM,12%
same,growth inhibition,[4]; at 3.7 µM,30%
same,growth inhibition,[4]; [16],2%
same,growth inhibition,[4]; at 11.0 µM,90% (active)
same,growth inhibition,[4]; at 33.0 µM,98% (active)
same,growth inhibition,[4]; [17],98% (active)
same,growth inhibition,[4]; at 50.0 µM,88.5% (active)
same,growth inhibition,[4]; at 100.0 µM,97% (active)
same,growth inhibition,[5]; at 1.2 µM,-5%
same,growth inhibition,[5]; at 3.7 µM,24%
same,growth inhibition,[5]; [16],-1%
same,growth inhibition,[5]; at 11.0 µM,98% (active)
same,growth inhibition,[5]; at 33.0 µM,99% (active)
same,growth inhibition,[5]; [17],99% (active)
same,growth inhibition,[5]; at 50.0 µM,93.2% (active)
same,growth inhibition,[5]; at 100.0 µM,98% (active)
same,growth inhibition,[6]; at 1.2 µM,4%
same,growth inhibition,[6]; at 3.7 µM,15%
same,growth inhibition,[6]; at 11.0 µM,98% (active)
same,growth inhibition,[6]; at 33.0 µM,99% (active)
same,growth inhibition,[6]; at 100.0 µM,98% (active)
same,growth inhibition,[7]; [16],13%
same,growth inhibition,[7]; [17],98% (active)
same,growth inhibition,[7]; at 50.0 µM,91.1% (active)
same,growth inhibition,[8]; at 1.2 µM,21%
same,growth inhibition,[8]; at 3.7 µM,40%
same,growth inhibition,[8]; at 11.0 µM,96% (active)
same,growth inhibition,[8]; at 33.0 µM,100% (active)
same,growth inhibition,[8]; at 100.0 µM,98% (active)
same,growth inhibition,[9]; [16],22%
same,growth inhibition,[9]; [17],99% (active)
same,growth inhibition,[9]; at 50.0 µM,89.5% (active)
same,growth inhibition,[10]; at 1.2 µM,24%
same,growth inhibition,[10]; at 3.7 µM,34%
same,growth inhibition,[10]; [16],4%
same,growth inhibition,[10]; at 11.0 µM,99% (active)
same,growth inhibition,[10]; at 33.0 µM,99% (active)
same,growth inhibition,[10]; [17],99% (active)
same,growth inhibition,[10]; at 50.0 µM,91.3% (active)
same,growth inhibition,[10]; at 100.0 µM,98% (active)
same,growth inhibition,[11]; at 1.2 µM,-6%
same,growth inhibition,[11]; at 3.7 µM,10%
same,growth inhibition,[11]; at 11.0 µM,40%
same,growth inhibition,[11]; at 33.0 µM,99% (active)
same,growth inhibition,[11]; at 100.0 µM,98% (active)
same,growth inhibition,[12]; at 1.2 µM,17%
same,growth inhibition,[12]; at 3.7 µM,32%
same,growth inhibition,[12]; at 11.0 µM,98% (active)
same,growth inhibition,[12]; at 33.0 µM,99% (active)
same,growth inhibition,[12]; at 100.0 µM,98% (active)
same,growth inhibition,[13]; at 1.2 µM,9%
same,growth inhibition,[13]; at 3.7 µM,25%
same,growth inhibition,[13]; at 11.0 µM,86% (active)
same,growth inhibition,[13]; at 33.0 µM,99% (active)
same,growth inhibition,[13]; at 100.0 µM,98% (active)
same,growth inhibition,[14]; [16],50%
same,growth inhibition,[14]; [17],98% (active)
same,growth inhibition,[14]; at 50.0 µM,89.3% (active)
same,growth inhibition,[15]; at 1.2 µM,-4%
same,growth inhibition,[15]; at 3.7 µM,16%
same,growth inhibition,[15]; at 11.0 µM,53%
same,growth inhibition,[15]; at 33.0 µM,99% (active)
same,growth inhibition,[15]; at 100.0 µM,98% (active)
CC(=O)O[C@H]1CC[C@@]2(C)C(=CC[C@@H]3C2CC[C@]2(C)C(=O)NC(=O)CC32)C1 (stereo partly drawn),growth inhibition,[1]; at 1.2 µM,-33%
same,growth inhibition,[1]; at 3.7 µM,-35%
same,growth inhibition,[1]; at 11.0 µM,-42%
same,growth inhibition,[1]; at 33.0 µM,-29%
same,growth inhibition,[1]; at 100.0 µM,-41%
same,growth inhibition,[2]; at 1.2 µM,-17%
same,growth inhibition,[2]; at 3.7 µM,-7%
same,growth inhibition,[2]; at 11.0 µM,-21%
same,growth inhibition,[2]; at 33.0 µM,-17%
same,growth inhibition,[2]; at 100.0 µM,-21%
same,growth inhibition,[3]; at 1.2 µM,-28%
same,growth inhibition,[3]; at 3.7 µM,-19%
same,growth inhibition,[3]; at 11.0 µM,56%
same,growth inhibition,[3]; at 33.0 µM,76% (active)
same,growth inhibition,[3]; at 100.0 µM,70% (active)
same,growth inhibition,[4]; at 1.2 µM,-31%
same,growth inhibition,[4]; at 3.7 µM,-29%
same,growth inhibition,[4]; [16],-21%
same,growth inhibition,[4]; at 11.0 µM,-20%
same,growth inhibition,[4]; at 33.0 µM,-25%
same,growth inhibition,[4]; [17],-29%
same,growth inhibition,[4]; at 50.0 µM,12.4%
same,growth inhibition,[4]; at 100.0 µM,-28%
same,growth inhibition,[5]; at 1.2 µM,-21%
same,growth inhibition,[5]; at 3.7 µM,-15%
same,growth inhibition,[5]; [16],-44%
same,growth inhibition,[5]; at 11.0 µM,-13%
same,growth inhibition,[5]; at 33.0 µM,-43%
same,growth inhibition,[5]; [17],-6%
same,growth inhibition,[5]; at 50.0 µM,-12.2%
